Drawing on PubChem BioAssay AID602429 (Sanford-Burnham Center for Chemical Genomics, 2012), this text covers inhibition for 91 compounds.

Among all 360,000 compounds or so, about 1,200 (0.33%) were called active. The full list was thinned out, with actives kept by preference. Values without a mark were called inactive. Cut-off read from the data, not from the text of the source: active = inhibition above about 37%; inactive = the rest.

Small ubiquitin-related modifier 1 (Homo sapiens), sequence (P63165 whole entry, looked up): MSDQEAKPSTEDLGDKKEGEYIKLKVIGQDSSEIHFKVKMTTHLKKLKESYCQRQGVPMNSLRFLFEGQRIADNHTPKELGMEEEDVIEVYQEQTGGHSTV

This experiment has as its target Small ubiquitin-related modifier 1 (Homo sapiens) (UniProt P63165). Put plainly: SUMO1 binding to interaction partners, disruption – biochemical, uHTS, primary screen (AID 602429). Particulars: SUMO1 binding to a labelled peptide, TR-FRET, 1 h; at 20 µM; stronger effect = higher value. On the technique in general: Time-resolved FRET reads energy transfer from a long-lived donor to a nearby acceptor.
One may read the inhibition as the change of the read-out against control, counted positive when it falls. With `Cc1ccc2[nH]c3c(=O)n(Cc4ccccn4)cnc3c2c1`, the inhibition is 2.63%. The same measure for `COc1ccc(NC(=O)Cn2c(-c3ccc(OC)cc3)cn(-c3ccc(C)cc3)c2=O)cc1`: 5.25%; for `O=[N+]([O-])c1c(NCCO)cc(Sc2nc3ccccc3s2)c2nonc12`: 48.4% (active). The value for `COc1ccc(NC(=O)CN(C)C(=O)c2cc(C)oc2C)cc1` was -3.07%. Take `C=CCNC(=S)NNc1ncnc2sc3c(c12)CC(C)(C)OC3`: the inhibition was -4.03%. Take `COC(=O)CNC(=O)c1ccc(OC2CCN(C(=O)C3CC3)CC2)cc1`: the inhibition was -0.596%. For the compound `COc1nc(N(C)C)nc(N2CC(=O)N(CCNS(=O)(=O)c3ccc(C)cc3)C2=N)n1`, the inhibition was 44% (active). As to `OCCc1ccc(NCCc2ccco2)cc1`, the inhibition was 4%. The same measure for `CCCCn1c(N)c(N(CCOC)C(=O)c2cccc(S(=O)(=O)N3CCCCC3)c2)c(=O)[nH]c1=O`: 1.21%. The same measure for `CCOC(=O)c1c(-c2cccc(N)c2)cn2ccccc12`: -5.65%. Consider `O=C(Cn1cnc2c(nnn2Cc2ccc(F)cc2)c1=O)NCc1ccc2c(c1)OCO2`, for which the inhibition was 1.22%. In the case of `O=C(Cn1c(=O)n(Cc2ccco2)c(=O)c2ccccc21)NCC1CCCO1` (stereo unspecified), the inhibition was 4.85%. In the case of `COc1ccc(S(=O)(=O)N2CCOCC2)c(C)c1C`, the inhibition was 0.744%. The same measure for `CCOc1ccc(C(=O)NCC(=O)N2CCN(c3ccc(C(F)(F)F)cn3)CC2)cc1`: -1.81%; for `COc1ccc2[nH]c(=O)c(-c3noc(-c4ccc(F)cc4)n3)cc2c1`: 64% (active). The value for `COc1ccc(C(=O)N/N=C(\C)CC(=O)Nc2ccc(Cl)cn2)cc1` was -4.09%; that for `CCC(=O)c1ccc(OCC(O)CN2CCN(c3cccc(C(F)(F)F)c3)CC2)cc1` (stereo unspecified) was -0.535%; that for `COc1ccc([N+](=O)[O-])cc1NC(=O)CC1SC(=Nc2cccc(C)c2C)N(/N=C(\C)c2ccc(C)cc2)C1=O` (stereo unspecified) was -1.72%.

On to `COc1cc(CCN=Cc2ccccc2O)c([N+](=O)[O-])cc1OC`, for which the inhibition is -13%. The value for `Cc1ccsc1/C=N/n1c(=S)[nH]nc(C)c1=O` was -0.0625%; that for `CCC(CC)c1nnc(NC(=O)C2CCN(C(=O)c3ccco3)CC2)s1` was 0.246%. The value for `COc1cccc2c1C(=O)c1c(O)c3c(c(O)c1C2=O)CC(O)(C(C)=NNC(=O)c1ccc(Cl)c(Cl)c1)CC3OC1CC(N)C(O)C(C)O1` (stereo unspecified) was 111% (active). As for `Fc1cc(Br)ccc1NC(=S)Nc1cccnc1`, the inhibition was -2.62%. In the case of `O=C(CSc1cccc[n+]1[O-])NCCCc1ccccc1`, the inhibition is -1.78%. The same measure for `O=C(NCc1ccccc1)c1ccc(CNc2c(N3CCCC3)c(=O)c2=O)cc1`: -2.77%; for `COCCOC(=O)c1c(C)oc2cc(Br)c(OCC(N)=O)cc12`: -1.35%; for `CCN1C(=NCCc2cccnc2)N[C@@H](c2ccccc2)[C@H](C(=O)OC)[C@H]1C`: -3.87%. Turning to `O=C(CN1CCCCCC1)Nc1c(Cl)cc(Cl)cc1Cl`, the inhibition was -1.26%. The value for `CCCc1noc2c1/C(=N\O)CCC2` was 1.7%; that for `O=C(O)CC(CC(=O)N1CCOCC1)c1ccccc1` (stereo unspecified) was 4.09%. The same measure for `COc1ccc(C(=O)OCC(=O)Nc2ccc3[nH]c(=O)[nH]c3c2)c(OC)c1OC`: 45.3% (active). The value for `Cc1ccc(SC(CC(=O)c2ccc(C(C)(C)C)cc2)C(=O)O)cc1` (stereo unspecified) was 1.42%; that for `COc1ccccc1CC(NC(C)=O)C(=O)NC1CCN(C(=O)Nc2ccccc2Cl)CC1` (stereo unspecified) was 0.952%; that for `CCCn1c(N)c(C(=O)CSc2nnc3n2CCCCC3)c(=O)[nH]c1=O` was 8.44%.

With `CCCCCCC(=O)Nc1nc(C)c(-c2csc(Nc3cccc(OC)c3)n2)s1`, the inhibition was 40.2% (active). The value for `COc1nc(Oc2ccc(=O)n(C)n2)nc(N(C)C)n1` was -2.1%; that for `COc1ccccc1C(CNC(=O)c1cccc(NS(=O)(=O)c2ccc(Br)cc2)c1)N(C)C` (stereo unspecified) was -3.01%. The value for `COc1ccc(-c2csc(C(O)c3cccc(Cl)c3)n2)cn1` (stereo unspecified) was -2.47%; that for `O=C(Nc1ccc(C2CC2(Cl)Cl)cc1)c1cccc([N+](=O)[O-])c1` (stereo unspecified) was -19.7%; that for `O=C(Cc1ccsc1)N1CCN(S(=O)(=O)c2cc(C(F)(F)F)cc(C(F)(F)F)c2)CC1` was 32.3%.

Regarding `O=C(CSc1nc(C2CC2)nc2ccccc12)Nc1ccc2c(c1)OCCO2`, the inhibition is -1.95%. Take `Cc1ccc(CCN2CC(C(=O)O)CC2=O)cc1` (stereo unspecified): the inhibition was 0.0169%. The value for `ONC(=Nc1ccccc1)c1ccccc1Cl` was 0.653%; that for `COc1ccccc1NC(=O)C1=C(C)Nc2nnnn2C1c1cccc(Br)c1` (stereo unspecified) was 43.5% (active); that for `COc1ccc(-c2nnc(SC(=O)N3c4ccccc4Sc4ccccc43)o2)cc1` was -3.37%. The same measure for `CC(C)(C)NC(=O)C(c1ccco1)N(Cc1ccc2c(c1)OCO2)C(=O)Cn1nnc2ccccc21` (stereo unspecified): 1.87%.

Turning to `O=C(Nc1ccccc1Cc1ccccc1)c1ccc2c(c1)SC1=NS(=O)(=O)CCN12`, the inhibition was 28.2%. The same measure for `Cn1c(N)c(C(=O)COC(=O)/C=C/c2ccc(OC(F)F)cc2)c(=O)n(C)c1=O`: -2.46%; for `O=C(COC(=O)c1cccc(Cl)c1)Nc1ccc2[nH]c(=O)[nH]c2c1`: 3.54%; for `CCCc1nn(C)c2c(=O)[nH]c(-c3cc(S(N)(=O)=O)ccc3OCC)nc12`: 3.1%. The value for `O=C(COc1coc(CN2CCN(c3ccccc3F)CC2)cc1=O)N1CCc2ccccc21` was 47.1% (active); that for `CC(=O)c1c(C)[nH]c(C(=O)COC(=O)c2cccc(S(=O)(=O)N(C)c3ccccc3)c2)c1C` was 0.686%. With `CCOc1ccc(-n2c(SCC(=O)Nc3cc(C(=O)O)ccc3Cl)nc3ccccc3c2=O)cc1`, the inhibition was 19.1%. The value for `CCOc1ccc(NC(=O)c2ccc(NC(=O)CN3C(=O)C(=O)N(CC(C)C)C3=O)cc2)cc1` was 6.4%. The value for `Oc1c(Cl)cc(Cl)c(Cl)c1Cc1c(O)c(Cl)cc(Cl)c1Cl` was 68.6% (active). The value for `CCOc1ccc2[nH]c(=S)sc2c1` was 6.23%.

Turning to `CCOc1ccc(NC(=O)c2ccc(NC(=O)COC(=O)c3ccc(NC(=O)CC#N)cc3)cc2)cc1`, the inhibition was 58.6% (active). As for `O=C(COC(=O)c1cc(=O)[nH]c2ccccc12)Nc1nc(-c2cccc(Br)c2)cs1`, the inhibition is 2.92%.

Turning to `COc1cc(NC(=O)C2=CC(c3ccco3)=NS(=O)(=O)N2C)cc(OC)c1OC`, the inhibition was -26.3%. `CC1(C)CC(=O)C(C=NCc2cccnc2)=C(O)C1`: the inhibition was -0.212%.

As to `CN(Cc1ccco1)S(=O)(=O)c1nnc(NC(=O)c2ccccc2)s1`, the inhibition was 6.06%. The same measure for `CC(=O)Nc1ccc(NC(=O)CSc2nnc(C3CC3)n2-c2ccccc2)cc1`: 3.94%; for `O=C(Nc1ccccc1)c1ccccc1Br`: 41.9% (active); for `O=C(CCS(=O)(=O)c1ccc(Br)cc1)NCCc1ccc(Cl)cc1`: 15.1%. The same measure for `CCC(C(=O)N1CCOCC1)n1c(C(=O)OC)cc2occc21` (stereo unspecified): 0.0718%; for `COc1ccc2c(C)c(CCC(=O)NC3CC3)c(=O)oc2c1C`: 1.06%; for `O=C(Nc1nnc(CCc2ccccc2)s1)C1CCCO1` (stereo unspecified): 42.9% (active). The same measure for `CCCCNC(=O)Nc1c(C)cc(SC#N)cc1C`: -6.49%. On to `Nc1nc(Sc2ncccc2[N+](=O)[O-])n[nH]1`, for which the inhibition is -26.7%.

As for `Cc1cc(C)n2nc(C(=O)OC(C)C(=O)c3cc(C)c(C)cc3C)nc2n1` (stereo unspecified), the inhibition is 1.78%.

Regarding `CCCCc1nc(SCC(=O)Nc2nnc(C(C)C)s2)n[nH]1`, the inhibition was 4.69%.

Regarding `Cc1cc(C)c2nc(NC(=O)C3CCCO3)sc2c1` (stereo unspecified), the inhibition is -1.66%. The same measure for `COc1cc(OC)c(OC)cc1/C=N/Nc1ncnc2c1[nH]c1ccc(C)cc12`: 60.7% (active). The value for `COc1ccc(NC(=S)N2CCC(NC(=O)c3cccc(F)c3)CC2)cc1` was 4.71%. The same measure for `Cc1cccc(-[n+]2c(-c3cccc(Br)c3)[nH]c3nc4ccccc4nc32)c1`: 1.4%. As for `Cc1nnc(NC(=O)CSc2nc(C3CCCCC3)nc3ccccc23)s1`, the inhibition is -2.49%. The value for `Cc1ccc(NC(=O)Cn2sc3ccccc3c2=O)cc1` was 5.66%; that for `O=C(Nc1cccnc1)c1cc2cc(Br)ccc2oc1=O` was 79% (active). The same measure for `CCOc1ccc(C(=O)Nc2cccc(SC)c2)cc1`: -1.79%. `CCc1cc2cc(OC)ccc2nc1SCC(=O)Nc1cc(OC)c(OC)cc1C(=O)O`: the inhibition was 4.88%. The value for `CCN(CC(=O)N1CCCC1)S(=O)(=O)c1ccc(F)cc1` was 0.769%; that for `N#C/C(=C/c1cccc([N+](=O)[O-])c1)c1nnc2n1CCCCC2` was -13.1%; that for `CCC(C)CCN1CCN=C1N(C)C` (stereo unspecified) was 1.08%. The same measure for `Cc1onc(-c2ccccc2)c1C(=O)NNC(=S)NC(=O)c1ccc(F)cc1`: 61.3% (active).

Turning to `C=CCn1c(=S)[nH]c2scc(-c3ccco3)c2c1=O`, the inhibition was 80.7% (active). The value for `CCN(CC)CCCNC(=O)c1cn(C)c2ccc(S(=O)(=O)N(C)C3CCCCC3)cc2c1=O` was 5.63%; that for `COc1ccc(Cc2cc(-c3ccc(F)cc3)n[nH]c2=O)cc1` was -0.22%.

Consider `COc1ccc(-n2c(SCC(=O)NCc3cccs3)nnc2-c2ccoc2C)cc1`, for which the inhibition is -0.51%.

`Cn1c(SCC(=O)Nc2ccc(N3CCOCC3)cc2)nnc1C(F)(F)F`: the inhibition was 3.07%. The same measure for `COc1cccc(-c2cc3nc4c(c(N5CCC6(CC5)OCCO6)n3n2)CCCC4)c1`: 1.23%; for `C=CC(=O)Nc1ccc(Nc2ccnc(Nc3ccc(N4CCN(C)CC4)cc3)n2)cc1`: 88.3% (active).
